Compound activity (PubChem BioAssay)
The list is not random: actives were taken first. Their share in the collection is about 32%.
CYP2C19 act – increases human CYP2C19 enzyme activity | recombinant CYP2C19, luciferin-H EGE luminescence; hits give high values; 0 = fully inhibited enzyme, 1 = untreated enzyme | activation factor at 5 µM | 96,000 tested, under 10 active | AID 1025;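 active = activation factor of at least 2 at 5 µM in the primary screen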;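 note: 0 = wells with 2.5 mM tranylcypromine and 1 = vehicle-only wells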
Target sequence (P33261 whole entry, looked up): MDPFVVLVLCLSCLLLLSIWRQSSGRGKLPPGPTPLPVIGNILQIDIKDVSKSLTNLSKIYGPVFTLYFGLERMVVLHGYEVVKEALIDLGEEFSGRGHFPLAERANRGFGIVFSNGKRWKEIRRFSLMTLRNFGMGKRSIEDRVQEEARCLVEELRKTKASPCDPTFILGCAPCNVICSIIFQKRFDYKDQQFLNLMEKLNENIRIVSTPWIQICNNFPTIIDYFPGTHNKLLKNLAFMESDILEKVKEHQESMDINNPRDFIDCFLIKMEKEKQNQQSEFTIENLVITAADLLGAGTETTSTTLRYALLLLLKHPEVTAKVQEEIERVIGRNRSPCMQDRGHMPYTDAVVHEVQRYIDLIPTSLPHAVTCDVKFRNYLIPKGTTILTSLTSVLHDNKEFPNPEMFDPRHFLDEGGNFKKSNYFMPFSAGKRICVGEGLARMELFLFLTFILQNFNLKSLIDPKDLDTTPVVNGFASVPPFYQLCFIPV
PostGolgi ctrl – yeast control strain growth, post-Golgi counter-screen; efflux-deficient yeast background strain, growth absorbance A615, 16 h; inhibition, % at 10 µM; actives 5% (n = 98,000)
CYP2C9 activ – CYP2C9 (human) activation. recombinant CYP2C9, luciferin-H conversion, luminescence; hits give high values; factor 1 = untreated enzyme, 0 = blocked. activation factor at 5 µM. actives 1.4% (n = 96,000);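 active = activation factor of 2 or more for CYP2C9 at a 5 µM dose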;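 note: 0 = sulfaphenazole-blocked wells and 1 = vehicle-only wells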
CYP2C9 inhib – human CYP2C9 inhibition; P11712; CYP2C9 Supersomes, luciferin-H conversion, luminescence; inhibition, % at 5 µM; actives 20% (n = 96,000); AID 777;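 active = blocking of liver enzyme CYP2C9 beyond about 50% at 5 µM, limit read from the data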
CYP2C19 inhib – blocks human cytochrome P450 2C19; P33261; CYP2C19 Supersomes, luciferin-H EGE luminescence, 30 min; inhibition, % at 5 µM; actives 21% (n = 96,000); AID 778;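 active = CYP2C19 inhibition above a set limit at 5 µM in the primary screen, cut at about 50% in these data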;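 note: plate controls were negative control wells for no effect and 2.5 mM tranylcypromine positive control for full effect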
PostGolgi yeast – growth inhibition of a yeast mutant, post-Golgi transport screen. actives 0.9% (n = 98,000). post-Golgi transport phenotypic cell assay. AID 739. inhibition, % at 10 µM;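 note: yeast cells grown in 1536-well plates; yeast grown about 18 h at 30C before absorbance read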
An asterisk follows results filed as active; . = no result given. Cut-off read from the data, not from the text of the source, unless noted: active = inhibition above about 30%; inactive = the rest.

SMILES	CYP2C19 act	PostGolgi ctrl	CYP2C9 activ	CYP2C9 inhib	CYP2C19 inhib	PostGolgi yeast
O=C(NC1=NCCS1)C1CC(=O)N(c2ccc(F)cc2)C1 (stereo not given)	0.9	12	0.8	20	12	4
CN(Cc1ccc(O)cc1)C1CCCCC1	1	-10	1.2	-15	-3	-3
O=C(/C=N\O)NCCCNCc1ccccc1	1	2	1	5	0	5
O=C(CSCC(=O)N1CCCCC1)Nc1nc(-c2cccs2)cs1	0.6	20	0.7	32	40	-2
COc1ccc(N2CCN(C(=O)c3ccc(N4C(=O)NC5CC4(C)Oc4ccccc45)cc3)CC2)cc1 (stereo not given)	0.6	6	0.7	26	44	8
O=C(c1cccs1)N1CCN(Cc2ccncc2)CC1	0.1	11	0.3	74*	88*	1
COc1ccc(OCCC(=O)NC2=NCCS2)cc1	0.2	3	1.2	-18	76*	2
O=C(COC(=O)C1CCCN1C(=O)c1cccs1)c1ccccc1 (stereo not given)	0.1	2	1.1	-12	88*	4
Cc1sc(NC(=O)c2ccco2)c(C(c2cccnc2)N2CCC(C)CC2)c1C (stereo not given)	0.1	41*	0.2	76*	88*	86*
CCN(CC)c1ccc(C2C(C(=O)Nc3ccccn3)=C(C)NC3=C2C(=O)CC(C)(C)C3)cc1 (stereo not given)	0.6	9	0.1	94*	42	7
CCC(OC(=O)c1cccs1)C(=O)NCc1ccco1 (stereo not given)	0.2	15	0.6	44	83*	-8
CN(C)c1oc(-c2ccc(OCc3ccc(Cl)cc3)cc2)nc1C#N	0.7	-1	1.3	-27	27	0
CCSc1nc(C2CC2)cc(-c2ccco2)c1C#N	0.9	21	1.3	-34	14	0
O=C(N1CCOCC1)N1CCN(c2nc(-c3ccc(F)cc3)cs2)CC1	0.8	3	1	-2	16	-10
O=C(NC1CCCC1)C(c1ccccn1)N(C(=O)c1csnn1)C1CC1 (stereo not given)	0.9	2	1	4	10	-7
Cc1cc(O)c(-c2cc(C(=O)NCc3ccc4c(c3)OCO4)[nH]n2)cc1C	1	7	0.9	11	-4	-8
Cc1nc(NC(=O)c2ccco2)sc1C(=O)Nc1ccc(Br)cc1	0.8	30	0.6	38	15	2
O=C(NC(=O)N1CCN(c2ccccc2F)CC1)c1ccccc1	0.4	15	0.6	35	60*	3
O=C(O)CC1C(=O)NCCN1Cc1ccc(F)c(F)c1 (stereo not given)	.	9	.	.	.	-5
CCC1=NNc2cccc3c(OC)ccc1c23	0.7	-2	0.8	18	28	-13
O=S(=O)(Nc1ccc2c(c1)OCCO2)c1ccc2oc3ccccc3c2c1	0	59*	0	98*	100*	9
COc1cc(/C=N/NC(=O)Cn2nc([N+](=O)[O-])cc2C)cc(Br)c1OCc1ccccc1	0.4	2	0.3	74*	59*	3
CN(C)c1ccnc(-n2cccc2/C=N/OCc2ccccc2)c1C#N	0	-9	0.6	36	96*	17
Cc1nc2ccccc2c(=O)n1/N=C/c1ccc(N(C)C)cc1	0.9	8	0.8	20	8	5
O=C(Nc1ccccc1)c1ccc(S(=O)(=O)NCC2CCCO2)cc1 (stereo not given)	1	1	0.9	11	3	-3
SMILES	CYP2C19 act	PostGolgi ctrl	CYP2C9 activ	CYP2C9 inhib	CYP2C19 inhib	PostGolgi yeast
COc1ccc(CCC(=O)Nc2ccc(-c3noc(-c4ccc(OC)c(OC)c4)n3)cc2)cc1	0.8	-1	0.3	69*	16	-7
Clc1ccccc1Cn1nnc2c(NCCN3CCOCC3)ncnc21	1.1	8	1.3	-29	-12	-6
C/C(=N\NC(=S)Nc1ccc(F)cc1)C1CC1	0.3	-3	0.4	57*	69*	2
CCN(C(=O)CSc1nnc(-c2ccccc2Cl)n1C1CCCC1)C1CCS(=O)(=O)C1 (stereo not given)	1	-11	0.2	79*	2	-6
CC(C)(C)NC(=O)C(c1ccsc1)N(CCc1ccccc1)C(=O)Cn1nnc2ccccc21 (stereo not given)	1.1	27	1.1	-13	-6	7
O=C1c2[nH]nc(-c3ccccc3O)c2C(c2cccc(Cl)c2)N1Cc1ccco1 (stereo not given)	0.1	26	0	95*	87*	-7
COc1ccc(CSc2nnc(Cc3sc(-c4ccccc4)nc3-c3ccccc3)o2)cc1	0.9	12	0.3	67*	6	-1
CCN1CCN(Cc2nc(N)nc(Nc3ccc(C)c(C)c3)n2)CC1	1.1	-2	1.2	-19	-14	0
N#CCCn1cc(/C=N/NC(=O)c2ccncc2)c(-c2ccccc2)n1	0.5	-3	0.3	68*	53*	15
O=c1ccc2cc3c([nH]c4ccc(Br)cc43)oc-2c1O	0.9	-11	1	-1	8	5
COCCn1c(=O)[nH]c2cc(C(=O)NCCN3CCN(c4ccc(OC)cc4)CC3)ccc2c1=O	.	4	.	.	.	-2
CCOC(=O)N1CCc2c(sc(NC(=O)c3ccc(Cl)s3)c2C(N)=O)C1	0.8	22	0.6	44	19	3
CCCCCCCOc1ccc(OC(=O)c2ccncc2)cc1	0.9	-1	0.8	23	10	-4
C=CCNC(=O)C1CC(c2cccc(OC)c2)=NO1 (stereo not given)	0.9	-9	1.1	-6	13	8
CC(Sc1nc2ccccc2s1)C(=O)Nc1nnc(C(C)C)s1 (stereo not given)	0.8	13	0.3	66*	23	-9
O=C(Nc1nc2ccccc2s1)c1ccc(Cl)s1	1	13	0.8	17	4	-15
CCC1CCC2(CC1)NNC(=S)NN2	0.7	11	0.8	19	33	-25
COc1ccc(OC)c(-n2nnnc2SCC(=O)NCCc2ccccc2)c1	0.4	10	0.5	54*	60*	-18
Cc1ccc(CNc2cc(-c3nn4c(C)nnc4s3)ccc2C)s1	0.7	32*	0.5	54*	28	8
COc1ccc(-n2ncc3c(NCc4ccccn4)ncnc32)cc1	0.4	-4	0.5	53*	61*	0
CC(NC(=O)c1nn(C)c(=O)c2ccccc12)c1ccc(F)cc1 (stereo not given)	0.6	11	0.4	64*	43	-11
